# Hits are enriched below; roughly 21% of the tested compounds scored in any of these assays.
# DRD3 agonist: agonists of human D3 dopamine receptor | P35462 | 410,000 compounds, 0.58% hits | D3R DiscoveRx beta-arrestin cells, luminescence, 90 min | max activation, % | AID 652048; in the data active = max activation above about 30%; also: 0% is about no effect
# Target sequence (P35462 whole entry, looked up): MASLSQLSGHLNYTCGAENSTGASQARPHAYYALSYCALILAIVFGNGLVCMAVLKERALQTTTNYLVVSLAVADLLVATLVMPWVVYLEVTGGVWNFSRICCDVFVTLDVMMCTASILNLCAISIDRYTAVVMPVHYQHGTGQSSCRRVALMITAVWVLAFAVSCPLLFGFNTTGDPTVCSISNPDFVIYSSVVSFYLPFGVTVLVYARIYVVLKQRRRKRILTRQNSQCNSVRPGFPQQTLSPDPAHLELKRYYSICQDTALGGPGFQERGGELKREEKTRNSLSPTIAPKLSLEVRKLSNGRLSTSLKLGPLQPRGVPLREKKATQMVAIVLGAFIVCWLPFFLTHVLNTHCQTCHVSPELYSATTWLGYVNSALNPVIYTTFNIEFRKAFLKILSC
#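 Agonist-mode cell screen: cells plated at 1500/well and incubated overnight at 37 °C, then exposed to library compounds for 90 min at 37 °C. Detection reagent was added for 30–60 min at room temperature, and luminescence was read.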
# DRD3 antagonist: D3 dopamine receptor (human) antagonism; P35462; max response, negative = inhibition, %; D3R cells, DiscoveRx beta-arrestin luminescence, antagonist mode; active compounds read low; 360,000 compounds, 2.5% hits; in the data active = max response below about -50%; inconclusive = no clear call, values can overlap the other calls; also: % is scaled to controls: 0 for no effect and ±100 for the full control effect
#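 Cells plated overnight at 1500 cells/well, then exposed to library compounds with dopamine controls for 90 minutes at 37 degrees C. DiscoveRx reagent added for 30–60 minutes at room temperature; luminescence read, quantitative HTS format.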
# ClpP mod: qHTS Assay for Activators of ClpP; purified B. subtilis ClpP, FRET peptide cleavage, 20 min; 340,000 compounds, 1.9% hits; Potency, µM (doses to about 57.5 µM), inactives show at the top dose activity change, negative = active; ATP-dependent Clp protease proteolytic subunit (Bacillus subtilis (strain 168)), P80244; AID 651965, 2013; active = well fitted falling curve with a large enough effect; inconclusive = small, poorly fitted or top-dose-only effect; inactive = no such curve, though single readings can be large or run the other way; also: potency is read from the fitted curve at half-maximal effect; the source files actives as falling curves though it sought activators and does not explain the sign; nearly all actives have a fitted effect of over 65% in size
# Target sequence (P80244 whole entry, looked up): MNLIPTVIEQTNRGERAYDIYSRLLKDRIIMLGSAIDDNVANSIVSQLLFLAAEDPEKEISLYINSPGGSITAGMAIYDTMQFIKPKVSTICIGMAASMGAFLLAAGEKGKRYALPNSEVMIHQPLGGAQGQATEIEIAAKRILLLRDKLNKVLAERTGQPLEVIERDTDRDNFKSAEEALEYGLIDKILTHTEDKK
#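 FRET quenching reversal measured ClpP activation: 10 microg/mL B. subtilis ClpP at pH 8 with the FRET-FV decapeptide, read at 430 nm after 320 nm excitation. The 20-min minus 0-min signal was scaled between DMSO/no-enzyme wells and ADEP (5.8 microM final).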
# IL1B secr inh: inflammasome signaling inhibition, IL-1 beta readout; 360,000 compounds, 4.7% hits; AID 743279; THP-1 LPS/ATP IL-1B secretion, AlphaLISA, 16 h; active compounds read low; activity change, % at 57.5 µM; in the data active = activity change below about -50%; inconclusive = mostly about -30% to -49%; also: % is scaled to controls: 0 for no effect and ±100 for the full control effect
#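 THP-1 cells pretreated 1 hr with compounds (up to 57.5 uM final), then stimulated with LPS (250 ng/mL final) plus ATP (1.25 mM final); secreted IL-1B measured by AlphaLISA after 16 hr, decreased signal indicating inhibition.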
# TDP1 cell CPT: growth inhibition of DT40 Tdp1-/-;hTDP1 cells with camptothecin (screen for TDP1 inhibitors); chicken DT40 Tdp1-/-;hTDP1 cells + 20 nM CPT, ATP luminescence, 48 h; AID 686979; 420,000 compounds, 12% hits; Potency, µM (top dose mostly 46.2 µM), for inactives: at the highest dose activity change, negative = growth inhibition, usual class: inhibitors; also: potency is read from the fitted curve at half-maximal effect; % is scaled to controls: 0 for no effect and ±100 for the full control effect; nearly all actives have a fitted effect of over 55% in size
#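 Chicken DT40 Tdp1-/- cells complemented with human TDP1, 400 cells/well, exposed to compounds plus 20 nM camptothecin for at least 48 h at 37 C; viability read as ATP content by CellTiter-Glo luminescence.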
# TDP1 cell noCPT: qHTS for Inhibitors of human tyrosyl-DNA phosphodiesterase 1 (TDP1): qHTS in cells in absence of CPT. Potency, µM (doses to about 46.2 µM), without a hit: at the highest dose activity change, negative = growth inhibition, hits mostly inhibitors. AID 686978, 2013. DT40 Tdp1-/- hTDP1 cells, no CPT, ATP luminescence, 48 h. 420,000 compounds, 15% hits; also: potency is read from the fitted curve at half-maximal effect; % is scaled to controls: 0 for no effect and ±100 for the full control effect; nearly all actives have a fitted effect of over 55% in size
#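 Camptothecin absent (DMSO only). Human TDP1-complemented DT40 knockout cells, 400 cells/well, 37 °C for minimum 48 hr; ATP measured via CellTiter-Glo, 30 min dark incubation, luminescence.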
# An asterisk follows results filed as active; ? = inconclusive; · = not tested or not shown; ! = repeats disagree; [ ] = dose if it differs, or a comment. Unless noted, calls follow the shape of the dose curve; as a rule, active = well fitted inhibition curve with a large enough effect; inconclusive = small, poorly fitted or top-dose-only effect; inactive = flat fitted curve, though single readings scatter.
SMILES,DRD3 agonist,DRD3 antagonist,ClpP mod,IL1B secr inh,TDP1 cell CPT,TDP1 cell noCPT
CCn1c(CNc2ccc(Cl)cc2)nnc1SCCN1CCCCC1,-11,19,-29%,-5,21µM*,18µM*
CCOc1cc(-c2nc(-c3ccc(OC)cc3)no2)cc(OCC)c1OCC,-4,-14,-3%,-17,-16%,-18%
Cc1cccc(OCCSc2nc3ccc(NC(=O)c4cccs4)cc3s2)c1,-10,·,20µM*,·,16µM*,12µM*
C=CC[C@@H](CC(=O)N[C@H](CO)Cc1ccccc1)C(=O)N[C@H](COC(=O)[C@@H](CC=C)Cc1ccc(F)cc1)C(C)(C)C,-3,?,-4%,?,?,?
CCOc1cc(/C=C(\C#N)C(=O)Nc2ccccn2)ccc1O,2,-2,·,22,0%,-3%
COc1ccc(/C=C/C(=O)c2ccccc2)c(OC)c1,-3,3,·,0,-22%,-19%
Cc1ccc2nc(-c3ccc(O)c(O)c3)cn2c1,12,-7,·,-7,?,21µM*
Cc1ccc(Cl)c(NC(=O)Nc2csc3c2CCCC3)c1,-18,·,1%,·,?,?
Cc1cccc(/C(N)=N/OC(=O)c2ccoc2C)c1,7,8,·,-1,0.65µM*,?
Cc1ccc(S(=O)(=O)N(C)C[C@@H]2Oc3ncc(C#CCC(C)C)cc3C(=O)N([C@H](C)CO)C[C@H]2C)cc1,-6,-26,-4%,-10,?,16µM*
CC1(C)CC2(C)OC2C2(C1)N=NC(=Nc1ccccc1)O2 (stereo not drawn),4,44,0%,-99*,4.1µM*,4.1µM*
COCC(=O)Nc1cc(C(=O)N2CC3(C)CC2CC(C)(C)C3)c2c(c1)nc(-c1ccncc1)n2C (stereo not drawn),·,·,·,·,12%[9.04 µM],-3%
Cc1ccc(OCC(=O)Nc2c(C)nn(-c3ccccc3)c2C)c(Br)c1,14,2,-3%,?,?,23µM*
CCOc1ccc(C2C(C#N)=C(N)N(N(C)C)C3=C2C(=O)CC(C)(C)C3)cc1 (stereo not drawn),6,-8,·,-10,-29%,-4%
COc1cc(NC(=O)c2onc(C)c2Cl)cc(OC)c1OC,2,0,0%,0,0%,3%
CC(C)(C)C1=CC(=Nc2ccccc2N)C=C(C(C)(C)C)C1=O,-3,-51*,12%,-113*,?,?
CN(C)CCNc1ncnc2c1sc1nc(N3CCCC3)c3c(c12)CC(C)(C)OC3,4,-3,·,-82*,?,26µM*
Cc1ccc(NC2=C(CC(=O)O)C(c3ccccc3)N(c3ccc(C)cc3)C2=O)cc1 (stereo not drawn),-4,-27,-1%,26,16µM*,?
Cc1cccc(C2c3[nH]c4ccccc4c3CCN2C(=O)c2nn(C)c(=O)c3ccccc23)n1 (stereo not drawn),2,10,·,-59*,?,?
CCc1ccc(CNC(=O)C2CCN(c3nc4ccccc4nc3C(F)(F)F)CC2)cc1,10,·,1%,·,-15%,?
Fc1ccc(Nc2nc(NCc3ccco3)nc3nccnc23)cc1,·,·,-1%,·,-25%,-29%
COc1ccc(NC(=O)Cn2c(=O)n(-c3cc(C)cc(C)c3)c(=O)c3oc4ccccc4c32)cc1OC,-1,·,21%,·,8.2µM*,8.2µM*
Cc1cc(OCC(=O)Nc2ccccc2N2CCOCC2)c(C(C)C)cc1Cl,-14,7,0%,-12,16µM*,15µM*
O=C(NC1CCCC1)c1ccc(CSc2nc3cccnc3n2Cc2ccccc2F)cc1,-6,·,5%,·,?,21µM*
CCCOP(=O)(c1ccc(N(C)C)cc1)C(O)c1ccccc1OC (stereo not drawn),-10,-25,-4%,-15,-7%,?
SMILES,DRD3 agonist,DRD3 antagonist,ClpP mod,IL1B secr inh,TDP1 cell CPT,TDP1 cell noCPT
Cc1ccc(CNC(=O)C2CCN(c3nc(C)cc(C)n3)CC2)cc1,-12,-5,·,0,-8%,-24%
Cc1ccc(NC(=O)COc2ccccc2)cc1S(=O)(=O)N1CCCCCC1,-8,-1,-2%,-20,?,29µM*
CS(=O)(=O)c1ccc(NC(=O)CCN2C(=O)C3CCCCC3C2=O)cc1 (stereo not drawn),-19,-2,-1%,0,-9%,-12%
CN(C)CCOC(=O)c1ccc2c(c1)S(=O)(=O)c1ccccc1C2=O,5,0,·,20,14%,-3%
O=C(NNC(=S)NC(=O)c1cccc([N+](=O)[O-])c1)c1ccc(Br)cc1,17,-4,·,73,16µM*,21µM*
O=C(Cc1ccc(-n2cccc2)cc1)NCc1cccs1,-9,45,-1%,34,0.82µM*,1µM*
O=C(COc1ccccc1Cl)N1CCN(C(=O)c2ccco2)CC1,-5,3,-2%,-2,13%,-9%
O=[N+]([O-])c1ccccc1/C=N/NC1=NCCN1,-1,1,1%,-7,2%,-8%
COc1ccc(Nc2cc(C)nc(-n3nc(C)cc3C)n2)cc1Cl,-26,·,-6%,·,0.37µM*,0.15µM*
CCOc1cccc(-c2nnc3sc(-c4cccs4)nn23)c1,-8,7,-3%,-13,15µM*,13µM*
COc1ccc(CN(Cc2cc3cc(C)ccc3[nH]c2=O)C(=O)N(C)C)cc1,3,34,?,-2,?,?
CCOC(=O)C(Cc1ccc(O)cc1)Nc1nc2ccccc2o1 (stereo not drawn),1,3,-3%,-54*,-1%,-21%
CCC(C(=O)O)N1C(=O)C2CCCCC2C1=O (stereo not drawn),12,6,-2%,4,0%,9%
COc1ccccc1CCNC(=O)C(C)n1nc(C)c2c(C)n(-c3ccccc3)nc2c1=O (stereo not drawn),5,1,0%,4,-24%,10%
N#Cc1c2c(c(NCc3cccnc3)n3c1nc1ccccc13)CCC2,-1,-53*,32µM*,-14,-5%,-8%
CCOC(=O)C(C(C)=O)c1c(Br)c(O)c(O)c2c(C(=O)c3ccc(C)cc3)coc12 (stereo not drawn),4,-22,-2%,-27,2.9µM*,2.6µM*
CCC(C)N(C(=O)COC(=O)c1cc([N+](=O)[O-])ccc1N)C1CCS(=O)(=O)C1 (stereo not drawn),-4,5,-1%,0,6%,6%
CC(C)(C)NC(=O)c1cccc(NC(=O)Cc2cccs2)c1,9,2,35µM*,6,6%,-2%

# Bioassay records (PubChem)
